# Screening data deposited in PubChem by National Center for Advancing Translational Sciences (NCATS).
# In the library only some 7.3% were active in any assay of this set; here they are far more common.
# Vaccinia mCherry – qHTS for Stage-Specific Inhibitors of Vaccinia Orthopoxvirus: mCherry Reporter Primary qHTS; Potency, µM (doses to about 36.5 µM), without a hit: top-dose activity change, negative = inhibition, actives largely listed as inhibitors; 310,000 tested, 0.63% active; Vaccinia virus mCherry reporter infection, fluorescence; calls by dose curve; tested in A549 cells; further: potency means the concentration at half of the fitted maximal effect; nearly all actives have a fitted effect of over 35% in size
# HCV inhibitor – qHTS Assay for Inhibitors of Hepatitis C Virus (HCV) | Huh7.5.1 HCVcc-Cre infection, luciferase reporter, 44 h | Potency, µM (series often up to 41.8 µM), for the others: top-dose activity change, negative = inhibition, hits mostly inhibitors | 340,000 tested, 3.4% active; active means well fitted inhibition curve with a large enough effect; inconclusive means small, poorly fitted or top-dose-only effect, or another doubt; inactive means no such curve, though single readings can be large or run the other way; further: potency means the concentration at half of the fitted maximal effect
#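 Cells (1,000/well) were plated 4 h before compound, then infected with HCVcc-Cre virus (~0.5 moi). After 44 h further culture, infection was read as luciferase luminescence following a 15 min substrate incubation at room temperature.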
# FMDV antiviral – High Throughput Screening for Foot and Mouth Disease Virus Antivirals | Potency, µM (top dose mostly 57.9 µM), for inactives: at the highest dose activity change, negative = inhibition, actives largely listed as inhibitors | AID 1159524, 2015 | FMDV antiviral cell-based qHTS | 410,000 tested, 1.2% active; calls by dose curve; tested in HEK293T cells; further: read-out not given here; potency means the concentration at half of the fitted maximal effect; nearly all actives have a fitted effect of over 45% in size
# VACV Venus inh – qHTS for Stage-Specific Inhibitors of Vaccinia Orthopoxvirus: Venus Reporter Primary qHTS | Vaccinia virus Venus reporter expression, fluorescence | Potency, µM (series often up to 36.5 µM), for the others: top-dose activity change, negative = inhibition, actives largely listed as inhibitors | 330,000 tested, 0.46% active | AID 720580, 2013; calls by dose curve; tested in A549 cells; further: potency means the concentration at half of the fitted maximal effect; nearly all actives have a fitted effect of over 30% in size
# HCMV antiviral – qHTS Assay for inhibitors of the human cytomegalovirus (HCMV); AID 1259415, 2018; HFF cells, HCMV-luciferase reporter, 72 h; hits give low values; activity change, negative = inhibition, % at 57.5 µM; 410,000 tested, 4.5% active; in the data active means activity change below about -60%; inconclusive means no clear call, values can overlap the other calls; inactive means above about -39%
#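 Two compound doses tested in HFFs infected with HCMV-luciferase, MOI 1 PFU/cell, 72 h at 37C. Lysate luminescence read with OneGlo; data normalized against buffer-only and 10uM Salinomycin inhibitor controls.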
# The depositor's hits bear a star; i = inactive; ? = inconclusive; nt = no result shown; ! = not confirmed by another sample; [ ] = another dose, or the depositor's remark. On the % scale 0 is the no-effect control and ±100 the full control effect.
SMILES,Vaccinia mCherry,HCV inhibitor,FMDV antiviral,VACV Venus inh,HCMV antiviral
CC1C/C(=C/c2cccn2C)C(=O)/C(=C/c2cccn2C)C1 (stereo unspecified),nt,6.3µM*,?,nt,-11
Cc1cc(C)c(S(=O)(=O)Nc2ccc(C(N)=O)cc2)c(C)c1,-14%,21%,10%,-11%,-84*
CCCCN(CCCC)C(=S)N/N=C/c1c(C)[nH]n(-c2ccccc2)c1=O,?,?,-24%,-20%,-1
O=C(CSc1ncccn1)NCC1Cc2cccc(-c3ncccn3)c2O1 (stereo unspecified),-14%,nt,6%,-7%,nt
COc1ccc(-c2cc(C(=O)N3CCN(C(c4ccccc4)c4ccccc4)CC3)no2)cc1OC,nt,?,-24%,nt,6
CCN1C(=O)c2ccccc2S(=O)c2ccc(C(=O)N3CCN(c4cccc(Cl)c4)CC3)cc21 (stereo unspecified),-14%,nt,-12%,-18%,-15
COc1cccc2c(N/N=C/c3ccccc3)cc(C)nc12,nt,-12%,-27%,nt,-3
COc1ccc(NC(=O)CSc2c3c(nc4ccccc24)CCCC3)c(OC)c1,-13%,-20%,35µM*,-24%,24
CCOC(=O)N1CCc2c(sc3c2c(=O)n(-c2ccc(F)cc2)c(=O)n3CC(=O)c2ccccc2)C1,-10%,nt,1%,-13%,-11
CCNC(=O)COc1cccc2ccccc12,nt,-15%,4%,nt,-69*
Cc1cc(C)cc(N(CC(=O)NC2CCCCC2)C(=O)c2ccc(C)s2)c1,-21%,11µM*,nt,-19%,0
C=CCNc1sc(C(=O)c2cccs2)c(N)c1C#N,-21%,-28%,9%,-15%,-1
N=C1/C(=C\c2coc3ccccc3c2=O)C(=O)N=C2SC(c3ccncc3)=NN12,-9%,?,16µM*,14%,28
CC(=O)Nc1ccc(N(C(=O)c2ccco2)C(C(=O)NC2CCCC2)c2cccs2)cc1 (stereo unspecified),-9%,10%,-1%,5%,-35
NC(=O)c1ccsc1NC(=O)CCc1ccccc1,nt,-5%,42%,nt,5
Brc1cccc[n+]1Cc1ccc(C[n+]2ccccc2Br)cc1,i,nt,nt,-10%,nt
CCOC(=O)C1CCCN(S(=O)(=O)c2ccc(S(=O)(=O)N3CCCC3)cc2)C1 (stereo unspecified),nt,1.4µM*,?,nt,10
CC1=NN(c2cccc(C(=O)O)c2)C(=O)/C1=C\C=C/c1ccccc1,-2%,?,10µM*,-2%,68
Cc1ccc(-c2c[n+](Cc3ccc(Cl)c(Cl)c3)c3n2CCC3)cc1,-23%,-14%,-22%,-23%,-99*
COc1cccc2c1cc1c(=O)n(CC(=O)NCc3ccco3)nc(C)n12,-8%,nt,1%,-16%,-16
c1ccc(Oc2cnc3ccccc3n2)cc1,nt,2%,24%,nt,-28
O=C(CCCN1C(=O)c2cccc3cccc(c23)C1=O)N1CCN(c2ncccn2)CC1,nt,-22%,-8%,nt,-66*
O=C(c1ccc(Cl)cc1)C1CCCN(Cc2ccc(Oc3ncccn3)cc2)C1 (stereo unspecified),nt,11µM*,?,nt,-37
Cc1nc2ccccn2c1-c1csc(NCc2ccco2)n1,nt,?,?,nt,-12
O=C(Nc1ccc(-c2cn3c(n2)SCC3)cc1)c1ccc2ccccc2n1,-11%,?,25µM*,-16%,10
SMILES,Vaccinia mCherry,HCV inhibitor,FMDV antiviral,VACV Venus inh,HCMV antiviral
Cc1cc(NCC2CCCO2)n2c(nc3ccccc32)c1C#N (stereo unspecified),5%,-24%,?,15%,-13
O=C1C=C(Nc2cccnc2)c2ccccc2C1=O,?,13µM*,?,10µM*,23
OC1CCCN(c2c3c(nc4cc(-c5cccc(F)c5)nn24)CCCC3)C1 (stereo unspecified),i,6.3µM*,24%,-18%,5
Cc1ccc2[nH]c(C(=O)N3CCc4c(cnc(C)c4CNC(=O)c4ccccc4F)C3)cc2c1,1%,nt,-6%,11%,nt
Cn1c(=O)c(=O)n(C)c2cc(N3CCCC3)c(NC(=O)c3ccc(C(C)(C)C)cc3)cc21,2%,nt,-16%,-7%,7
Nc1c2ccccc2nc2ccccc12,?,5µM*,?,10µM*,-99*
OCCN1CCN(c2ncnc3c2ncn3[C@H]2CN(Cc3cccc(C(F)(F)F)c3)C[C@@H](CO)O2)CC1,i,nt,-1%,-8%,-62*
Cn1c(=O)c2c(nc(N/N=C/c3ccncc3)n2Cc2ccccc2)n(C)c1=O,-13%,-10%,?,-20%,46
Cc1ccc(S(=O)(=O)N2CCc3ccccc3CC2)cc1,i,?,-3%,-11%,-78*
COc1ccc2[nH]c(=O)c(CN(Cc3cccs3)S(=O)(=O)c3cccc4nsnc34)cc2c1,nt,10µM*!,-18%,nt,?
CCCN(CC(=O)Nc1ccc(F)c(F)c1F)CC(=O)Nc1c(C)n(C)n(-c2ccccc2)c1=O,-13%,-14%,?,-11%,-69*
Cc1cccc(-c2cc3nc4c(c(N5CCCC(O)C5)n3n2)CCC4)c1 (stereo unspecified),-24%,7.1µM*,nt,-24%,-26
CCOCCCNC(=S)N1CCCN(c2nc3cc(C)c(C)cc3cc2C#N)CC1,nt,?,-18%,nt,?
C[C@H]1[C@@H](NS(=O)(=O)c2ccccc2)CC[C@@]23CCCN2C(=O)CCC[C@@H]13,nt,nt,nt,nt,-16
O=S(=O)(Nc1ccc(-c2ccc(N3CCCC3)nn2)cc1)c1ccccc1Cl,-6%,nt,33%,-4%,-34
CC(=O)Nc1nnc(-c2ccc3c(c2)CCCC3)o1,-17%,10%,20%,-30%,-26
CCOC(=O)N/N=C/c1ccc(N(CC)CC)cc1O,?,3.5µM*,32%,?,24
NC(=O)CC(NC(=O)c1ccccc1)c1ccc(NCc2ccccc2)c([N+](=O)[O-])c1 (stereo unspecified),i,10µM*,-9%,-17%,5
COc1cc(OC)cc(-c2cc3nc(C)c(CCC(=O)Nc4ccccc4OC)c(C)n3n2)c1,-9%,nt,?,-6%,-62*
O=S(=O)(NC1CC1)c1ccc(S(=O)(=O)N2CCCC(c3nc(-c4cccnc4)no3)C2)cc1 (stereo unspecified),-20%,15%,?,-20%,-66*
CC[C@H](C)[C@@H]1OC(=O)[C@@H](C)[C@@H](CC)NC(=O)[C@H](C)N(C)C(=O)C(C)(C)C(=O)C(C)NC(=O)[C@H](Cc2ccccc2)N(C)C(=O)[C@H](C(C)C)N(C)C(=O)CNC(=O)[C@H](CC(C)C)N(C)C(=O)CNC1=O (stereo partly specified),2µM*,nt,0%,2.2µM*,nt
COc1ccc(N(Cc2cccs2)C(=O)c2ccc(Br)o2)cc1,3%,nt,-25%,2%,8
